We go through 24 compounds from PubChem BioAssay.

The target in assay [1] is Mitogen-activated protein kinase 7 (Homo sapiens) (UniProt Q13164). The assay is described as follows: Gal4-ERK5 driven luciferase induction – cell-based, HTS, primary screen (AID 1508626;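 active = luciferase signal above three times the same-plate solvent-only control wells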;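 also: luciferase driven by Gal4-ERK5 fusion binding five Gal4 sites before minimal TATA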). To be noted: HeLa Gal4-ERK5 transactivation, 18 h, at 5 µM, stronger effect = higher value.
Assay [2] can be described thus: compounds altering Cy5-DNA-NS3h complex signal – biochemical, LOPAC1280, artefact control for HCV NS3 helicase inhibitor project (AID 687037). To be noted: Cy5-DNA-NS3h complex fluorescence interference counterscreen. On the technique in general: The purpose of a counterscreen is to sort out artefacts and off-target activity.
The nature of assay [3]: blockers of cellular phospholipid synthesis – cell-based, LOPAC library, screen 4, primary screen (AID 1347384). Conditions: animal cells, phospholipid biosynthesis inhibition screen; at 10 µM.
The test system of assay [4] is Aerobactin synthetase IucA (Klebsiella pneumoniae). Nature of the assay: inhibition of K. pneumoniae IucA enzyme – biochemical, Tocris library, absorbance (AID 1345561).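 Also: 100% = enzyme without compound and 0% = no enzyme.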 Conditions: purified IucA enzyme assay, absorbance (OD) read-out; stronger effect = lower value;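 tested at 8 µM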.
Assay [5] is described as follows: viability loss in pontine glioma line – cell-based, SU-DIPG-XVII, MIPE5.0, CellTiter-Glo, qHTS, dose response (AID 1347060; cut-off not given, nearly all actives have AC50 up to about 26 µM;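 as to AC50: cells exposed to compound for 48 hours before viability readout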). To be noted: CellTiter-Glo ATP luminescence.
Assay [6] can be described thus: viability loss in pontine glioma line – cell-based, JHH-DIPG-1, MIPE4.0, CellTiter-Glo, qHTS, dose response (AID 1347062; cut-off not given, nearly all actives have AC50 up to about 27 µM;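 as to AC50: cells exposed to compound for two days before readout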). To be noted: JHH-DIPG-1 viability, CellTiter-Glo ATP luminescence.
A short description of assay [7]: viability loss in pontine glioma line – cell-based, SU-DIPG-XIII, MIPE5.0, CellTiter-Glo, qHTS, dose response (AID 1347064; cut-off not given, nearly all actives have AC50 up to about 23 µM). Conditions: CellTiter-Glo ATP luminescence. (In general: In ATP-based viability assays light output follows the ATP content of the culture.)
Assay [8] in a line: viability loss in pontine glioma line – cell-based, SU-DIPG-XXV, MIPE5.0, CellTiter-Glo, qHTS, dose response (AID 1347065; cut-off not given, nearly all actives have AC50 up to about 26 µM;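 also: cells exposed to compound for 48 hours before ATP readout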). To be noted: CellTiter-Glo ATP luminescence.
Assay [9] in a line: growth inhibition of DIPG cells – cell-based, MIPE4.0 library, CellTiter-Glo luminescence, qHTS (AID 1347066; cut-off not given, nearly all actives have AC50 up to about 30 µM;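 also: cells exposed to compound for 48 hours before readout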). To be noted: SU-DIPG-VI viability, CellTiter-Glo ATP luminescence.
Assay [10] in a line: JHH-DIPG-1 glioma cell viability, MIPE5.0 library, CellTiter-Glo luminescence, qHTS (AID 1347067; cut-off not given, nearly all actives have AC50 up to about 26 µM;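 also: cells exposed to compound for 48 hours before readout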). To be noted: JHH-DIPG-1 glioma viability, CellTiter-Glo ATP luminescence.
The nature of assay [11]: growth inhibition of DIPG cells – cell-based, MIPE5.0 library, qHTS (AID 1347068; cut-off not given, nearly all actives have IC50 up to about 30 µM;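 as to IC50: cells exposed to compound for 48 hours before viability readout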). Conditions: SU-DIPG-XXV viability.
Assay [12] concerns the target ATP-dependent translocase ABCB1 (Homo sapiens) (UniProt P08183). The assay is described as follows: P-glycoprotein substrate transport blockade – cell-based (AID 377; in the data active = fluorescence slope change above about 50%). To be noted: MDR1-expressing cells, fluorescent substrate accumulation slope; stronger effect = higher value; concentration not given here.
Assay [13] can be described thus: viability loss in pontine glioma line – cell-based, SU-DIPG-XIII, MIPE4.0, CellTiter-Glo, qHTS, dose response (AID 1347061; cut-off not given, nearly all actives have AC50 up to about 37 µM;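 also: cells exposed to compound for 48 hours before readout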). To be noted: CellTiter-Glo ATP luminescence.
Assay [14] is described as follows: viability loss in pontine glioma line – cell-based, SU-DIPG-IV, MIPE4.0, CellTiter-Glo, qHTS, dose response (AID 1347063; cut-off not given, nearly all actives have AC50 up to about 30 µM;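 also: compound exposure lasted 48 hours before the viability readout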). To be noted: CellTiter-Glo ATP luminescence.

Unmarked numbers belong to inactive results. Records with an inconclusive call do not appear. The source made the active and inactive calls. Unless noted, no rule for the calls is given here.

Chain of ATP-dependent translocase ABCB1 (Homo sapiens) (P08183 whole entry, looked up): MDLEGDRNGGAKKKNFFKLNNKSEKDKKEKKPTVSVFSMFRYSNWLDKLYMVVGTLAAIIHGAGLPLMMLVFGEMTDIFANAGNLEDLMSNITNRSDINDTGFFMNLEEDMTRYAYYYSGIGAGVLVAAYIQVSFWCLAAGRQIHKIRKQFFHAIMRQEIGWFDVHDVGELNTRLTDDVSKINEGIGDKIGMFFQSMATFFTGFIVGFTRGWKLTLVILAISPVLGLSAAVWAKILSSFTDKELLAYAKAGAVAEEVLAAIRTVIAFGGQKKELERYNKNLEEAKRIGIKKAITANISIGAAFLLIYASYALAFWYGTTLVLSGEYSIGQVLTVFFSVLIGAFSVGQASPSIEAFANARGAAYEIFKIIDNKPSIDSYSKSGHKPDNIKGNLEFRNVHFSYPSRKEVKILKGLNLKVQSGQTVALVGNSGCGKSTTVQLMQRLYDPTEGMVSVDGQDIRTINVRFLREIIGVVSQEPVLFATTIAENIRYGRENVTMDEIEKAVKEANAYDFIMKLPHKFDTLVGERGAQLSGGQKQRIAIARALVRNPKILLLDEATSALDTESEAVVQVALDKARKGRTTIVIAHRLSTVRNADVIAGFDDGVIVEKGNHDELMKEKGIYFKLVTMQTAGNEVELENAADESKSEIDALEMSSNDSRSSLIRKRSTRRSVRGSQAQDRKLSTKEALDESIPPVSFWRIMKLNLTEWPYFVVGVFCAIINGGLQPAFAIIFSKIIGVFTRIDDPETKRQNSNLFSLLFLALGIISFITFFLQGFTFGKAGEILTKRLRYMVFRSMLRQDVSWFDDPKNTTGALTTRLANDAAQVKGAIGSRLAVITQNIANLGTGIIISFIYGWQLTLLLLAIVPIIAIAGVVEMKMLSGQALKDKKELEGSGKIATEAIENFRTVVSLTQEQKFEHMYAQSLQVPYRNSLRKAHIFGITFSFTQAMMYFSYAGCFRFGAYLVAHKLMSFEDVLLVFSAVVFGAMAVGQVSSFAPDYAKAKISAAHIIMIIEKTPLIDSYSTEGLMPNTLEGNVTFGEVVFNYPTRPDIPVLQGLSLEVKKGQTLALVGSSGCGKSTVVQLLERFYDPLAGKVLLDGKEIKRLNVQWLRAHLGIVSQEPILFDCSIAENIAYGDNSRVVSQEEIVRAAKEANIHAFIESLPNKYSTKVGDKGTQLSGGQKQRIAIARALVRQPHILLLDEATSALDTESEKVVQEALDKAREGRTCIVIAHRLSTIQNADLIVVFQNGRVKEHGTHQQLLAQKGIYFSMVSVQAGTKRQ
Chain of Mitogen-activated protein kinase 7 (Homo sapiens) (Q13164 whole entry, looked up, the tested form may be a part): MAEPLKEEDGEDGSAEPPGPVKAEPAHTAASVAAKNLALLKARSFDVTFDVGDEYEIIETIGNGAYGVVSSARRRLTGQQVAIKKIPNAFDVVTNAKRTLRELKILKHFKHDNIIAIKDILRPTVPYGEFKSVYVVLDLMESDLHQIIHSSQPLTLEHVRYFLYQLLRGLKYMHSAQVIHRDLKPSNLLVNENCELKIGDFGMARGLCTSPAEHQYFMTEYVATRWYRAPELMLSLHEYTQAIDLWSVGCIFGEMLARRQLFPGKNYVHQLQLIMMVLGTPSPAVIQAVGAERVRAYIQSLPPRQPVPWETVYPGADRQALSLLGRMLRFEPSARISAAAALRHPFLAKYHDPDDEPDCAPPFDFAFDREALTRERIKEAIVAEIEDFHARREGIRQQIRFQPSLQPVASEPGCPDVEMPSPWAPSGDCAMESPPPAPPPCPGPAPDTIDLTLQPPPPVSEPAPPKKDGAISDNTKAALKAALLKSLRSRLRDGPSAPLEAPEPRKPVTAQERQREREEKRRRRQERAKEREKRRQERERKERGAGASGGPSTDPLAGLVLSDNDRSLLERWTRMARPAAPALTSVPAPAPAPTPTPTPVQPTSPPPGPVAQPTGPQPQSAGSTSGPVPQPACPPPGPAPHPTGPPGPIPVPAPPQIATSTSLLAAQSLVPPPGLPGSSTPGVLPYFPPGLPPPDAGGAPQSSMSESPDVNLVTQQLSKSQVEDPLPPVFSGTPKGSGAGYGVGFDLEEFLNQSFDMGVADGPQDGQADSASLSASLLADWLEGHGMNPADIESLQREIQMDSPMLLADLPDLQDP

`C[N+]1(C)[C@@H]2CC[C@H]1CC(OC(=O)C(CO)c1ccccc1)C2` (some centres not stated): the luciferase signal in assay [1] is 60 AU.

With `CC(=O)[C@H]1CC[C@H]2[C@@H]3CC[C@H]4C[C@H](O)CC[C@]4(C)[C@H]3C(=O)C[C@]12C`, the fluorescence ratio (interference) in assay [2] was 1. In assay [3], the compound was called inactive.

With `N#CC(C#N)=Cc1ccc(O)c(O)c1`, the fluorescence ratio (interference) in [2] is 1. Further, in [4], the remaining activity (usually the signal under treatment as a percentage of the control signal) was 122%. Also, the outcome in [3] was inactive.

On to `CCCCC/C=C\C/C=C\C/C=C\C/C=C\CCCC(=O)NCC(=O)O`, for which the fluorescence ratio (interference) in [2] was 1.

For the compound `COC[C@@H](NC(C)=O)C(=O)NCc1ccccc1`, the call in assay [5], in [6], in [7], in assay [8], in assay [9] and in assay [10] was inactive. For the same compound, in assay [11], the compound was classed as inactive.

On to `NCC1(CC(=O)O)CCCCC1`, for which the fluorescence slope change in assay [12] was 23.2%. The fluorescence ratio (interference) in [2] is 1. Further, the call in assay [5], in assay [13], in [6], in assay [14], in assay [7] and in [8] was inactive. Also, the outcome in assay [9], in assay [11] and in [3] was inactive. Besides, the luciferase signal in assay [1] is 76 AU.

Regarding `COc1ccc(CN2CCNCC2)c(OC)c1OC`, in [12], the fluorescence slope change was 2.5%.

`CC[N+](CC)(CC)CC`: in assay [2], the fluorescence ratio (interference) was 1.

In the case of `CCOC(=O)CC(SP(=S)(OC)OC)C(=O)OCC` (configuration not stated), the luciferase signal in assay [1] was 52 AU.

Take `O=C1NCN(c2ccccc2)C12CCN(CC1COc3ccccc3O1)CC2` (configuration not stated): the fluorescence ratio (interference) in [2] was 0.9. The remaining activity in [4] is 104%.

Consider `Clc1cccc(SC2CCNCC2)n1`, for which the remaining activity in assay [4] was 108%.

`Cc1nnc2n1-c1sc(CCC(=O)N3CCOCC3)cc1C(c1ccccc1Cl)=NC2`: the remaining activity in assay [4] was 108%.

As to `O=C(O)c1ccc2[nH]cc(CCCCN3CC=C(c4ccccc4)CC3)c2c1`, the remaining activity in [4] was 115%.

For the compound `Fc1ccc(C(OCCN2CCN(CCCc3ccccc3)CC2)c2ccc(F)cc2)cc1`, the fluorescence slope change in assay [12] was 119% (active). In addition, the fluorescence ratio (interference) in assay [2] was 1. Further, the remaining activity in [4] was 118%. For the same compound, the AC50 (in general, the midpoint of the concentration-response curve, whichever way the signal moves) is 14.8 µM (active) in assay [5]; 20.9 µM (active) in [13]; 14.8 µM (active) in [6]; 13.2 µM (active) in assay [14]; 8.33 µM (active) in assay [8]; 16.6 µM (active) in assay [9]. The AC50 in [10] was 18.6 µM (active). The IC50 – broadly, the concentration that gives 50% inhibition – in assay [11] is 16.6 µM (active). Also, in [3], the compound was called inactive.

On to `FC(F)(F)c1cccc(C2=CCN(CCc3ccc4ccccc4c3)CC2)c1`, for which, in [4], the remaining activity was 94.1%.

For the compound `CC(C)(C)OC(=O)c1ncn2c1[C@@H]1CCCN1C(=O)c1c(Br)cccc1-2`, the remaining activity in assay [4] was 103%.

`CCCC[N+]1(C)[C@@H]2CC(OC(=O)[C@H](CO)c3ccccc3)C[C@H]1[C@@H]1O[C@@H]12` (some centres not stated): the compound was called inactive in assay [5], in assay [13], in assay [6], in assay [14], in assay [7] and in [8]. The result in assay [9], in assay [10] and in [11] was inactive.

As for `C=CCN1C[C@H](C)N([C@H](c2ccc(C(=O)N(CC)CC)cc2)c2cccc(OC)c2)C[C@H]1C`, the remaining activity in [4] is 118%.

In the case of `COP(=O)(OC)OC=C(Cl)Cl`, the luciferase signal in assay [1] is 84 AU.

Take `CC(C)NCC(O)c1ccc(N)c(C#N)c1` (configuration not stated): the remaining activity in [4] is 122%.

Consider `C#C[C@]1(O)C=C[C@H]2[C@@H]3CCC4=CC(=O)CC[C@@H]4[C@H]3CC[C@@]21CC`, for which the outcome in assay [5], in assay [13], in [6], in assay [14], in assay [7] and in [8] was inactive. Moreover, the call in [9] and in assay [10] was inactive.

For the compound `CCCN1CCC[C@@H]2Cc3nc(N)ncc3C[C@H]21`, in assay [2], the fluorescence ratio (interference) is 1. The compound was classed as inactive in [3].

As to `CCCCc1ccc(C(=O)O)nc1`, the fluorescence ratio (interference) in [2] is 1.1. The compound was classed as inactive in [3].

As for `C[C@]12CC[C@H](O)CC1=CC[C@@H]1[C@@H]2CC[C@]2(C)C(=O)CC[C@@H]12`, the outcome in assay [5], in [13], in assay [6], in assay [14], in assay [7] and in [8] was inactive. The call in assay [9], in assay [10] and in assay [11] was inactive. Besides, the luciferase signal in assay [1] was 48 AU.
